Activity calls are given as the source filed them. Rule for the calls: active = hit-call score of the fitted dose curve at least 0.9, where 1 is the maximum; inactive = score below 0.9.
How the values were obtained:
[1] = biological target: Transcription factor E2F1 (Homo sapiens) (UniProt Q01094); assay: ATG_E2F_CIS: Attagene CIS-FACTORIAL HepG2 Assay for human E2F Transcription Factor 1 (AID 2282935); conditions: HepG2 Attagene cis-reporter, E2F reporter RNA transcripts; actives raise or lower the signal
Chain of Transcription factor E2F1 (Homo sapiens) (Q01094 whole entry, looked up): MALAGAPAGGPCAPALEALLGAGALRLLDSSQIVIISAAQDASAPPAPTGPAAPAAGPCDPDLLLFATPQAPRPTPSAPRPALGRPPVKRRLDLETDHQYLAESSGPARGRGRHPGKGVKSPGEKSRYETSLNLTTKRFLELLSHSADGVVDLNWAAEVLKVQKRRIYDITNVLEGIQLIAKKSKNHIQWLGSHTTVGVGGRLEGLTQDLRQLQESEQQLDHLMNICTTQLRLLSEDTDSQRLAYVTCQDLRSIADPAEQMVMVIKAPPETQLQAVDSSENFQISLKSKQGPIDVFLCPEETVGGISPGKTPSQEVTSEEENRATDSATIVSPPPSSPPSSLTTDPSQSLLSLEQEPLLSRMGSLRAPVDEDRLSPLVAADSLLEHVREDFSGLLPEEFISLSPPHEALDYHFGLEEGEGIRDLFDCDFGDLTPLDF
How it was run: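 Measures reporter transcript levels via RT-PCR with capillary electrophoresis detection in HepG2 cells harboring cis-regulated reporter units; 24 h post-dose; bidirectional curve fitting with DMSO as baseline.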

[2] = ATG_M_61_CIS: Attagene CIS-FACTORIAL HepG2 Assay for M61 Transcription Factor (Internal Marker) (AID 2282937); conditions: HepG2 Attagene CIS-FACTORIAL M61 internal marker reporter; actives raise or lower the signal
How it was run: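 Transfect HepG2 with MRTUs; dose 24 h; isolate RNA; reverse-transcribe with DNase I treatment; PCR-amplify, FAM-label and cut with HpaI for 2 h at 37 C; resolve by CE. Bidirectional fitting against DMSO.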

[3] = ATG_EGR_CIS: Attagene CIS-FACTORIAL HepG2 Assay for human Early Growth Response 1 (EGR1) (AID 2282938); conditions: HepG2 Attagene CIS-FACTORIAL EGR reporter mRNA; actives raise or lower the signal
How it was run: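 After a 24 h treatment of transiently transfected HepG2 cells, total RNA was reverse-transcribed and reporter sequences PCR-amplified, labelled and run on capillary electrophoresis. Reporters sit under cis-regulatory promoters sensing endogenous factors.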

[4] = ATG_M_19_CIS: Attagene CIS-FACTORIAL HepG2 Assay for M19 Transcription Factor (Internal Marker) (AID 2282939); conditions: HepG2 Attagene CIS-FACTORIAL M19 internal marker reporter; actives raise or lower the signal
How it was run: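 Signals come from fluorescence of labelled reporter-specific PCR fragments resolved by capillary electrophoresis, following 24 h treatment of HepG2 cells transfected with cis-promoter reporter units; activity was fitted in both directions relative to DMSO.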

[5] = ATG_ERE_CIS: Attagene CIS-FACTORIAL HepG2 Assay for Estrogen Response Element (ERE) (AID 2282940); conditions: HepG2 ERE cis-reporter, Attagene RNA transcript; actives raise or lower the signal
How it was run: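 Fluorescence of capillary-separated, FAM-labelled reporter cDNA fragments indicates reporter mRNA levels in HepG2 cells exposed to chemicals for 24 h. Transient transfection with cis-regulated units; data fitted in both directions against DMSO.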

[6] = biological target: Hepatocyte nuclear factor 3-beta (Homo sapiens) (UniProt Q9Y261); assay: ATG_FoxA2_CIS: Attagene CIS-FACTORIAL HepG2 Assay for human Forkhead box A2 (FOXA2) (AID 2282942); conditions: HepG2 cis-reporter transcription factor activity, 24 h; actives raise or lower the signal
Chain of Hepatocyte nuclear factor 3-beta (Homo sapiens) (Q9Y261 whole entry, looked up): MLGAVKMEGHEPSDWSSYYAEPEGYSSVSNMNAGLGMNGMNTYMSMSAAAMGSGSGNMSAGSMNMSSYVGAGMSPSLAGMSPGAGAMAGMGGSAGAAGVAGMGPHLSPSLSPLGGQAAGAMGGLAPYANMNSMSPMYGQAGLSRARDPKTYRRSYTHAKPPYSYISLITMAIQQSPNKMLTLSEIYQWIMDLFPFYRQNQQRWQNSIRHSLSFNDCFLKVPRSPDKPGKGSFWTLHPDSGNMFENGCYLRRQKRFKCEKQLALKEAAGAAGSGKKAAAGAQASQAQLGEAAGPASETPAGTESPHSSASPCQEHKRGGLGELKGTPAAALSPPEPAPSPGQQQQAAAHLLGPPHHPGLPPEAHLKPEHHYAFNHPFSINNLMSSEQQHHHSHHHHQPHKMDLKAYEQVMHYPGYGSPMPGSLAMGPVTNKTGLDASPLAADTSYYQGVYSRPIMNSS
How it was run: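 24 h dosing of HepG2 bearing cis-reporter constructs; mRNA readout by RT-PCR/CE fluorescence; bidirectional fit, DMSO baseline.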

[7] = ATG_GATA_CIS: Attagene CIS-FACTORIAL HepG2 Assay for human GATA Binding Protein (AID 2282944); conditions: HepG2 GATA cis-element reporter, Attagene multiplex mRNA; actives raise or lower the signal
How it was run: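 After transfecting HepG2 cells with multiple cis-regulated reporter units, chemicals are dosed for 24 h; isolated RNA undergoes RT-PCR and fluorescent labeling before capillary electrophoresis, with activity expressed against DMSO.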

[8] = ATG_GLI_CIS: Attagene CIS-FACTORIAL HepG2 Assay for human Zinc Finger Protein GLI1 (AID 2282945); conditions: HepG2, Attagene cis-factorial reporter mRNA, GLI element; actives raise or lower the signal
How it was run: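 Transiently transfected HepG2 cells report endogenous transcription factor activity via cis-element-driven reporter units. After 24 h compound exposure, reporter mRNA was measured by RT-PCR with capillary electrophoresis; bidirectional fitting against DMSO baseline.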

[9] = biological target: Bile acid receptor (Homo sapiens) (UniProt Q96RI1); assay: ATG_IR1_CIS: Attagene CIS-FACTORIAL HepG2 Assay for human Nuclear Receptor Subfamily 1 Group H Member 4 (NR1H4), IR1 submotif (AID 2282946); conditions: IR1 reporter transcription, actives raise or lower the signal
Chain of Bile acid receptor (Homo sapiens) (Q96RI1 whole entry, looked up): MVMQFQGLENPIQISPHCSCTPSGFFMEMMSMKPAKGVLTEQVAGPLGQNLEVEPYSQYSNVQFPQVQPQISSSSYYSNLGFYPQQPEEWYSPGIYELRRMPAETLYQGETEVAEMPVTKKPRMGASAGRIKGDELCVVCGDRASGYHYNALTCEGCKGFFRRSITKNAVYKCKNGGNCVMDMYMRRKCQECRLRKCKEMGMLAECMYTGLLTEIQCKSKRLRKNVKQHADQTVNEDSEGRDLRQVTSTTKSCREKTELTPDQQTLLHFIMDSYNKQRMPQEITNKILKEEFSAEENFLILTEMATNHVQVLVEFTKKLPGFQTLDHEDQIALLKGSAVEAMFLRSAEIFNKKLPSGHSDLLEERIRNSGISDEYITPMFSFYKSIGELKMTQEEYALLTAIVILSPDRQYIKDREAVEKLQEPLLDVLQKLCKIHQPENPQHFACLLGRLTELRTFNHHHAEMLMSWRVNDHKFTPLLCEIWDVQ
How it was run: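 HepG2 cells transiently transfected with multiple cis-promoter-driven reporter units to measure endogenous transcription factor activity; 24 h exposure. Reporter mRNA read by RT-PCR, FAM labelling, HpaI digestion and capillary electrophoresis. Bidirectional fit versus DMSO.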

[10] = ATG_GRE_CIS: Attagene CIS-FACTORIAL HepG2 Assay for human Glucocorticoid Response Elements (GRE) (AID 2282947); conditions: HepG2 GRE cis-reporter, Attagene multiplex mRNA; actives raise or lower the signal
How it was run: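 Endogenous transcription factor activity is read through cis-element reporter constructs transiently transfected into HepG2 cells. After 24 h treatment, labelled RT-PCR products are resolved by capillary electrophoresis; DMSO sets baseline for bidirectional curve fitting.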

[11] = ATG_ISRE_CIS: Attagene CIS-FACTORIAL HepG2 Assay for human Interferon Regulatory Factor 1 (IRF1) binding to an Interferon-Stimulated Response Element (ISRE) (AID 2282948); conditions: HepG2 ISRE cis-reporter (Attagene), mRNA transcription readout; actives raise or lower the signal
How it was run: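 HepG2 cells transiently transfected with multiplexed cis-promoter reporter units; after 24 h compound exposure, reporter mRNA quantified by RT-PCR, FAM labelling, HpaI digestion and capillary electrophoresis. Bidirectional fit versus DMSO baseline.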

[12] = ATG_M_32_CIS: Attagene CIS-FACTORIAL HepG2 Assay for M32 Transcription Factor (Internal Marker) (AID 2282949); conditions: HepG2 Attagene cis-factorial M32 reporter, mRNA; actives raise or lower the signal;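 note: background control marker of the multiplexed CIS panel rather than a real target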
How it was run: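 Internal background marker read-out: RT-PCR/capillary electrophoresis fluorescence of reporter transcripts from transiently transfected HepG2 cells after 24 h chemical exposure. Activity fitted bidirectionally relative to DMSO negative control.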

[13] = ATG_M_06_CIS: Attagene CIS-FACTORIAL HepG2 Assay for M06 Transcription Factor (Internal Marker) (AID 2282950); conditions: HepG2 Attagene CIS-FACTORIAL M06 internal marker reporter; actives raise or lower the signal
How it was run: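 HepG2 liver cells, 24 h exposure. Reporter transcripts from transfected cis-element constructs quantified by RT-PCR/capillary electrophoresis fluorescence. Bidirectional curve fit against DMSO.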

[14] = biological target: Hepatocyte nuclear factor 6 (Homo sapiens) (UniProt Q9UBC0); assay: ATG_HNF6_CIS: Attagene CIS-FACTORIAL HepG2 Assay for human Hepatocyte Nuclear Factor 6 (HNF6) (AID 2282952); conditions: HepG2 Attagene cis-factorial HNF6 reporter transcription; actives raise or lower the signal
Chain of Hepatocyte nuclear factor 6 (Homo sapiens) (Q9UBC0 whole entry, looked up, the tested form may be a part): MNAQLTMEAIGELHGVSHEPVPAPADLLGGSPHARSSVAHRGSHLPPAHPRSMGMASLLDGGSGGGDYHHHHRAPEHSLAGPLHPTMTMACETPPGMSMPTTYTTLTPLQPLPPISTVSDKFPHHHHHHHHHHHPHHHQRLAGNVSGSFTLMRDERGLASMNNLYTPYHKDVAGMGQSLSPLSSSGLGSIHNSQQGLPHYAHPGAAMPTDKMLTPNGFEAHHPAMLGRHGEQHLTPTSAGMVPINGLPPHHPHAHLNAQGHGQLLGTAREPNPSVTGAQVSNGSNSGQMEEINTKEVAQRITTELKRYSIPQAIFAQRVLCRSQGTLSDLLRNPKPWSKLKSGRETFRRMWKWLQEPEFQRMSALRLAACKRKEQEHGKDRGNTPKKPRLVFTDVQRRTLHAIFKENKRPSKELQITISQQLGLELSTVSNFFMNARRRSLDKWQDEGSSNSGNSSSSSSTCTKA
How it was run: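 Reporter mRNA induction or loss in HepG2 after 24 h exposure; transient cis-MRTU transfection; fragments quantified by capillary electrophoresis; bidirectional analysis, DMSO as negative control.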

[15] = ATG_MRE_CIS: Attagene CIS-FACTORIAL HepG2 Assay for human Metal Responsive Element (MRE) (AID 2282954); conditions: HepG2 MRE cis-reporter transcription, Attagene multiplex; actives raise or lower the signal
How it was run: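 Fluorescent reporter fragments separated by capillary electrophoresis give mRNA induction for the MRE unit after 24 h treatment of transfected HepG2 cells. Endogenous transcription-factor activity is read; DMSO serves as negative control and baseline.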

[16] = ATG_Ets_CIS: Attagene CIS-FACTORIAL HepG2 Assay for human Erythroblast Transformation Specific (ETS) (AID 2282941); conditions: HepG2 ETS cis-reporter transcription, actives raise or lower the signal
How it was run: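 HepG2 cells transiently transfected with cis-promoter reporter transcription units were dosed for 24 h; reporter mRNA was measured by RT-PCR, 6-FAM primer extension, HpaI digestion and capillary electrophoresis, with bidirectional fitting against DMSO baseline.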

[17] = ATG_FoxO_CIS: Attagene CIS-FACTORIAL HepG2 Assay for human Forkhead box O (FoxO) (AID 2282943); conditions: HepG2 Attagene cis-reporter, FoxO element, mRNA; actives raise or lower the signal
How it was run: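 HepG2 cells transiently transfected with cis-element-driven reporter units report endogenous FoxO activity. After 24 h chemical exposure, reporter mRNA quantified by RT-PCR, fluorescent labeling, HpaI digestion and capillary electrophoresis; bidirectional fit versus DMSO.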

[18] = biological target: Hypoxia-inducible factor 1-alpha (Homo sapiens) (UniProt Q16665); assay: ATG_HIF1a_CIS: Attagene CIS-FACTORIAL HepG2 Assay for human Hypoxia Inducible Factor 1 (HIF1A) (AID 2282951); conditions: HepG2 Attagene cis-factorial HIF1a reporter transcription; actives raise or lower the signal
Chain of Hypoxia-inducible factor 1-alpha (Homo sapiens) (Q16665 whole entry, looked up): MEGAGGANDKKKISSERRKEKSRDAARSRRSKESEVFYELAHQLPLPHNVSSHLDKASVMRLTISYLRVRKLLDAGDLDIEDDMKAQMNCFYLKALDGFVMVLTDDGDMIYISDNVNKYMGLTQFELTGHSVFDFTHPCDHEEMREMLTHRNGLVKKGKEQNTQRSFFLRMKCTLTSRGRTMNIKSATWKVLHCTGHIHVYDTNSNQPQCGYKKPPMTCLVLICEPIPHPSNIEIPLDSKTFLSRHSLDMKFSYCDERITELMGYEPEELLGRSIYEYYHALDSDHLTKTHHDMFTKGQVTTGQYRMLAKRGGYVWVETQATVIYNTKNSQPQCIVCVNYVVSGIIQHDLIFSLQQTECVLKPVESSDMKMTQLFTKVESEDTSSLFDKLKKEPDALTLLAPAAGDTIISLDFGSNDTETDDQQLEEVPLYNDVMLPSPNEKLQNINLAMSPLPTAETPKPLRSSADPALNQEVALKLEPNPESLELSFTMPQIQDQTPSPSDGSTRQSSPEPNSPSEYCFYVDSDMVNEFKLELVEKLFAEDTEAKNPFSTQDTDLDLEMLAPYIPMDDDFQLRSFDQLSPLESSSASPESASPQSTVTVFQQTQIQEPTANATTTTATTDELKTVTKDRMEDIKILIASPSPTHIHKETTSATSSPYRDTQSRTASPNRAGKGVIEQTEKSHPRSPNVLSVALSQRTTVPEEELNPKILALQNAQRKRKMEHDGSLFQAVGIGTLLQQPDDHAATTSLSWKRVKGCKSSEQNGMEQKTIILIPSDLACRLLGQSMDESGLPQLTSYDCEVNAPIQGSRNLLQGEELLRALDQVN
How it was run: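 After 24 h chemical exposure of reporter-transfected HepG2 cells, reporter cDNA was PCR-amplified, labelled by 6-FAM primer extension (2 min 95 C, 20 s 68 C, 10 min 72 C), HpaI-cut (2 h, 37 C) and analysed by CE.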

[19] = biological target: Heat shock factor protein 1 (Homo sapiens) (UniProt Q00613); assay: ATG_HSE_CIS: Attagene CIS-FACTORIAL HepG2 Assay for human Heat Shock Transcription Factor 1 (HSE) (AID 2282953); conditions: HepG2 HSE cis-reporter, Attagene RNA transcription; actives raise or lower the signal
Chain of Heat shock factor protein 1 (Homo sapiens) (Q00613 whole entry, looked up, the tested form may be a part): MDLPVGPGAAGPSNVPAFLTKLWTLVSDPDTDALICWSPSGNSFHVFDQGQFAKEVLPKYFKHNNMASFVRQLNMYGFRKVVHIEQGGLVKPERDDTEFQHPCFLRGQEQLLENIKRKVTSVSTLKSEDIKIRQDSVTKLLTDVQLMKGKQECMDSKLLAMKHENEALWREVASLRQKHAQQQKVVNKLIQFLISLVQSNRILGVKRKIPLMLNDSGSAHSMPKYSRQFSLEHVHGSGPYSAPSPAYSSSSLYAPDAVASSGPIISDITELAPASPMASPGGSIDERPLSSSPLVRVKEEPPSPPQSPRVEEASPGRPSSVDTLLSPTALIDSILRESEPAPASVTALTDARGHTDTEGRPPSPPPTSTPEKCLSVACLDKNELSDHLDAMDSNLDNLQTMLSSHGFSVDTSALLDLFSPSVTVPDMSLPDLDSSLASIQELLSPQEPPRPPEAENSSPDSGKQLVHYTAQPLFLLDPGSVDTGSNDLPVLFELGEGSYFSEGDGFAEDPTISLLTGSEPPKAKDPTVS
How it was run: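 Endogenous transcription factor activity captured via cis-promoter reporter units transfected into HepG2; treatment lasted 24 h. Fluorescence intensity of reporter fragments analysed with bidirectional curve fitting, DMSO baseline.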

Measured: AC50

CCOC(=O)C(C)(C)Oc1ccc(Cl)cc1
not listed: [16] | [17] | [18] | [19]
inactive: all other assays above

CCCc1cc(=O)[nH]c(=S)[nH]1
active: [5] 4.56 µM
not listed: [9] | [10] | [17] | [18] | [19]
inactive: all other assays above

Cc1ccc(N(C)C)cc1
not listed: [9] | [16] | [18] | [19]
inactive: all other assays above

CCCCc1ccc2c(n1)[C@@H](c1ccc(OC)cc1C[C@H](C)C(=O)O)[C@H](C(=O)O)[C@H]2c1ccc2c(c1)OCO2
not listed: [16] | [19]
inactive: all other assays above

CC1(C)NC(=O)NC1=O
active: [5] 26.3 µM
not listed: [9] | [16] | [17] | [18]
inactive: all other assays above

O=C(N[C@@H](Cc1ccccc1)[C@@H](O)C(=O)N1C[C@@H](O)[C@@H](O)C1)c1cc2cc(Cl)ccc2[nH]1
active: [15] 100 µM
not listed: [9] | [16] | [18]
inactive: all other assays above

Nc1ccc2c(c1)C(=O)c1ccccc1C2=O
active: [5] 7.14 µM
not listed: [9] | [16] | [17] | [18]
inactive: all other assays above

NCC1(Cc2noc(=O)[nH]2)CCCCC1
not listed: [9] | [10] | [16] | [18]
inactive: all other assays above

— PubChem BioAssay (EPA / NIEHS)
